Test results as given in PubChem BioAssay AID1159580 (chemical genetic matrix, 2015).
In all, about 5,500 compounds went through this assay and about 2,000 (36%) were called active. Another 18% or so got no clear call; they are omitted. Rule as the data show it: active = normalized growth mostly below about 0.91 (no sharp cut-off); inconclusive = no clear call, values can overlap the other calls; inactive = mostly above about 0.92. This is one part of the list.

Test: chemical genetic growth profiling, strain panel (AID 1159580);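 also: tested at 20 µM; growth read once vehicle control cultures reached saturation at 30 °C; 1 = growth at the plate median or of vehicle wells; lower values mean less growth of the strain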
Conditions: growth OD

Measured: normalized growth

Oc1cc(O)c2c(c1)O[C@H](c1ccc(O)c(O)c1)[C@H](O)C2
inactive: S. cerevisiae deletion strains, locus YJR043C, strain POL32, active compounds read low 1.07 | S. cerevisiae deletion strains, locus YJR066W, strain TOR1, active compounds read low 0.94 | S. cerevisiae deletion strains, locus YKL009W, strain mrt4, active compounds read low 0.972 | S. cerevisiae deletion strains, locus YKL068W, active compounds read low 0.979 | S. cerevisiae deletion strains, locus YKL085W, strain MDH1 (second series), active compounds read low 0.981 | S. cerevisiae deletion strains, locus YKL085W, strain MDH1, active compounds read low 0.981 | S. cerevisiae deletion strains, locus YKL160W, strain elf1, active compounds read low 1 | S. cerevisiae deletion strains, locus YKR001C, strain vps1, active compounds read low 1 | S. cerevisiae deletion strains, locus YKR026C, strain gcn3, active compounds read low 1 | S. cerevisiae deletion strains, locus YKR091W, strain srl3, active compounds read low 0.999 | S. cerevisiae deletion strains, locus YLL001W, strain dnm1, active compounds read low 0.994 | S. cerevisiae deletion strains, locus YLL026W, active compounds read low 1.01 | S. cerevisiae deletion strains, locus YLL041C, strain sdh2, active compounds read low 1.01 | S. cerevisiae deletion strains, locus YLR027C, strain aat2, active compounds read low 0.996 | S. cerevisiae deletion strains, locus YLR039C, strain RIC1, active compounds read low 1.08 | S. cerevisiae deletion strains, locus YLR058C, strain SHM2, active compounds read low 1.01 | S. cerevisiae deletion strains, locus YLR102C, strain apc9, active compounds read low 0.982 | S. cerevisiae deletion strains, locus YLR113W, strain HOG1, active compounds read low 1.02 | S. cerevisiae deletion strains, locus YLR221C, strain rsa3, active compounds read low 1.04 | S. cerevisiae deletion strains, locus YLR258W, strain gsy2, active compounds read low 1.01 | S. cerevisiae deletion strains, locus YLR262C, strain YPT6 (second series), active compounds read low 0.997 | S. cerevisiae deletion strains, locus YLR262C, strain YPT6, active compounds read low 1.06 | S. cerevisiae deletion strains, locus YLR268W, strain sec22, active compounds read low 0.979 | S. cerevisiae deletion strains, locus YLR320W, strain mms22, active compounds read low 1.05 | S. cerevisiae deletion strains, locus YLR330W, strain CHS5, active compounds read low 1.01 | S. cerevisiae deletion strains, locus YLR342W, strain FKS1 (second series), active compounds read low 1.04 | S. cerevisiae deletion strains, locus YLR342W, strain FKS1, active compounds read low 1.01 | S. cerevisiae deletion strains, locus YLR357W, strain rsc2, active compounds read low 0.992 | S. cerevisiae deletion strains, locus YLR370C, strain arc18, active compounds read low 1.01 | S. cerevisiae deletion strains, locus YLR371W, strain rom2, active compounds read low 0.975 | S. cerevisiae deletion strains, locus YLR384C, strain iki3, active compounds read low 0.995 | S. cerevisiae deletion strains, locus YLR418C, strain cdc73, active compounds read low 1.03 | S. cerevisiae deletion strains, locus YML016C, strain PPZ1, active compounds read low 0.992 | S. cerevisiae deletion strains, locus YML032C, strain rad52, active compounds read low 1.01 | S. cerevisiae deletion strains, locus YML120C, strain ndi1, active compounds read low 0.996 | S. cerevisiae deletion strains, locus YML124C, strain tub3, active compounds read low 0.992 | S. cerevisiae deletion strains, locus YMR058W, strain fet3, active compounds read low 1.02 | S. cerevisiae deletion strains, locus YMR078C, strain ctf18, active compounds read low 0.977 | S. cerevisiae deletion strains, locus YMR125W, strain sto1, active compounds read low 1 | S. cerevisiae deletion strains, locus YMR129W, active compounds read low 1 | S. cerevisiae deletion strains, locus YMR205C, strain PFK2, active compounds read low 1.03 | S. cerevisiae deletion strains, locus YMR223W, strain ubp8, active compounds read low 1 | S. cerevisiae deletion strains, locus YMR231W, strain pep5, active compounds read low 0.981 | S. cerevisiae deletion strains, locus YMR307W, strain GAS1, active compounds read low 1.22 | S. cerevisiae deletion strains, locus YNL067W, strain RPL9B, active compounds read low 0.971 | S. cerevisiae deletion strains, locus YNL071W, strain lat1, active compounds read low 1.01 | S. cerevisiae deletion strains, locus YNL183C, strain NPR1, active compounds read low 0.95 | S. cerevisiae deletion strains, locus YNL209W, strain ssb2, active compounds read low 0.994 | S. cerevisiae deletion strains, locus YNL233W, strain BNI4, active compounds read low 1.01 | S. cerevisiae deletion strains, locus YNL248C, strain rpa49, active compounds read low 1 | S. cerevisiae deletion strains, locus YNL250W, strain rad50, active compounds read low 0.937 | S. cerevisiae deletion strains, locus YNL271C, strain bni1, active compounds read low 0.984 | S. cerevisiae deletion strains, locus YNL298W, strain CLA4, active compounds read low 1.01 | S. cerevisiae deletion strains, locus YNL307C, strain MCK1, active compounds read low 0.977 | S. cerevisiae deletion strains, locus YNL322C, strain KRE1 (second series), active compounds read low 1.01 | S. cerevisiae deletion strains, locus YNL322C, strain KRE1, active compounds read low 1.01 | S. cerevisiae deletion strains, locus YNR049C, strain mso1, active compounds read low 1.01 | S. cerevisiae deletion strains, locus YNR052C, strain pop2, active compounds read low 0.991 | S. cerevisiae deletion strains, locus YOL006C, strain TOP1, active compounds read low 1.03 | S. cerevisiae deletion strains, locus YOL012C, strain htz1 1.18 | S. cerevisiae deletion strains, locus YOL147C, strain pex11, active compounds read low 0.998 | S. cerevisiae deletion strains, locus YOR001W, strain rrp6, active compounds read low 1.04 | S. cerevisiae deletion strains, locus YOR061W, strain CKA2, active compounds read low 0.998 | S. cerevisiae deletion strains, locus YOR069W, strain VPS5, active compounds read low 0.999 | S. cerevisiae deletion strains, locus YOR070C, strain gyp1, active compounds read low 1 | S. cerevisiae deletion strains, locus YOR080W, strain dia2, active compounds read low 1.01 | S. cerevisiae deletion strains, locus YOR083W, strain WHI5, active compounds read low 1.01 | S. cerevisiae deletion strains, locus YOR106W, strain vam3, active compounds read low 1.03 | S. cerevisiae deletion strains, locus YOR136W, strain idh2, active compounds read low 0.985 | S. cerevisiae deletion strains, locus YOR144C, strain elg1, active compounds read low 1.01 | S. cerevisiae deletion strains, locus YOR184W, strain ser1, active compounds read low 1 | S. cerevisiae deletion strains, locus YOR231W, strain MKK1, active compounds read low 0.992 | S. cerevisiae deletion strains, locus YOR265W, strain rbl2, active compounds read low 1.02 | S. cerevisiae deletion strains, locus YOR270C, strain vph1, active compounds read low 1.08 | S. cerevisiae deletion strains, locus YOR290C, strain snf2, active compounds read low 0.99 | S. cerevisiae deletion strains, locus YOR316C, strain cot1, active compounds read low 0.989 | S. cerevisiae deletion strains, locus YPL051W, strain arl3, active compounds read low 1.01 | S. cerevisiae deletion strains, locus YPL078C, strain atp4, active compounds read low 1.03 | S. cerevisiae deletion strains, locus YPL106C, strain sse1, active compounds read low 1.01 | S. cerevisiae deletion strains, locus YPL240C, strain hsp82, active compounds read low 1.01 | S. cerevisiae deletion strains, locus YPL256C, strain CLN2, active compounds read low 0.98 | S. cerevisiae deletion strains, locus YPR119W, strain clb2, active compounds read low 0.978 | S. cerevisiae deletion strains, locus YPR141C, strain kar3, active compounds read low 0.976 | S. cerevisiae deletion strains, locus YPR163C, strain tif3, active compounds read low 0.991 | S. cerevisiae deletion strains, locus YPR167C, strain met16, active compounds read low 0.987 | S. cerevisiae deletion strains, strain wtn01, active compounds read low 0.992 | S. cerevisiae strains, strain wild type, active compounds read low 1.01
